This is part of a sample that, as a whole, favours compounds with a hit. Of some 83,000 tested, about 20% had one in any assay.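 Interpretation: 100, growth as untreated; towards 0, rising growth inhibition; 0, no net growth; 0 to -100, cell death. Compounds scoring below 10 were considered active.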 A number with no mark means an inactive call. Activity calls are given as the source filed them.

The experiment concerns MDA-MB-468 breast. As to the kind of experiment: NCI-60 one-dose screen, 48 h (100 = growth as untreated, 0 = no growth, -100 = all killed). The settings on record: 10 µM unless noted.
In the case of `OCC1OC(n2ccc3c(NO)ncnc32)C(O)C1O` (centres undefined), the growth is -88.8% (active).

As to `COc1cc(OC)c2c(c1Cl)O[C@]1(C2=O)C(OCc2ccccc2)=CC(=O)C[C@H]1C`, the growth is -4.52% (active).

For the molecule `CCc1ccc2c(c1)N(CCO)C1=C(C(=O)OC1)C2c1cc(OC)c(OC)c(OC)c1` (centres undefined), the growth was 2.83% (active).

Take `O=C(N/N=C/c1cccc(O)c1)c1ccccc1Nc1cccc(C(F)(F)F)c1`: the growth was 27%.

Take `O=C(Nc1ncc(Cc2ccc(Cl)cc2)s1)C1=NCCCCN1`: the growth was 102%.

Regarding `O=C1Nc2ccc(Br)cc2/C1=N\c1nnc(-c2ccc(Cl)cc2)o1`, the growth was 51.8%.

For the molecule `O=C(NCc1ccccc1)c1ccc2c(c1)NC(=O)[C@@H]1CCCN21`, the growth was 103%.

Regarding `Oc1c(I)cc(I)cc1CNCCN(Cc1ccccn1)Cc1ccccn1`, the growth was -61.2% (active).

Regarding `O=C(Oc1ccccc1Cl)c1ccc(Cl)cc1Cl`, the growth was 103%.

With `c1ccc(-c2nnc(-c3ccccn3)s2)nc1`, the growth is 23.5%.

Consider `CCOC(=O)c1cnn2c3ccccc3n(S(=O)(=O)c3ccc(OC)cc3)c12`, for which the growth is -12.1% (active).

Regarding `CCCCCCCCCCCCCCCCC(=O)O.CCCCCCCCCCCCCCCCCC(=O)O.CCCCCCCCCCCCCCCCCC(=O)O.CCCCCCCCCCCCCCCCCC(=O)O.CCCCCCCCCCCCCCCCCC(=O)O.CO[CH-]OC12COC1CC(O)C1(C)C(O)C(OC(C)O)C3=C(C)C(OC(=O)C(O)C([NH-])c4ccccc4)CC(O)(C(OC(=O)c4ccccc4)C21)C3(C)C.[Cu+].[Zn].[Zn].[Zn].[Zn].[Zn]` (centres undefined), the growth is -13.3% (active).

Turning to `Nc1cc(O)cc(O)c1`, the growth is 107%.

Take `CCOC(=O)C1CCCN1C(=O)C1(NC(C)=O)CCCC1` (centres undefined): the growth is 98.9%.

For `O=C1CCCC2=C1C(c1c[nH]c3ccc(Br)cc13)Cc1cc(Br)ccc1N2` (centres undefined), the growth is -6.51% (active).

As for `Cc1ccc(C)c2c1sc1nc3n[nH]c(N)c3c(=N)n12`, the growth was 97.1%.

For the molecule `CCNc1ncnc2n[nH]nc12`, the growth was 97.2%.

Consider `COc1ccc(-c2nnc(SCC(=O)c3ccccc3)o2)cc1`, for which the growth was 91.5%.

Regarding `CCc1c(C)[nH]c(=O)c(C(N)=O)c1C#N`, the growth was 105%.

For `OCCOCC(F)(F)F`, the growth is 106%.

On to `CCOc1ccc(NC2=C(Cl)C(=O)c3nc(C)ccc3C2=O)cc1`, for which the growth is -95.2% (active).

Turning to `O=c1ssc(Cl)c1-c1ccccc1`, the growth was 97.3%.

For `CCCCC(CCCC)(S(=O)(=O)CC)S(=O)(=O)CC`, the growth is 98.2%.

In the case of `COc1cc2cc(Oc3ccc(NC(=O)c4ccc(Cl)c(C(F)(F)F)c4)cc3)c(C)nc2cc1OC`, the growth was 6.44% (active).

On to `NS(=O)(=O)c1ccc(CCn2c(SCC(=O)c3ccc(Cl)cc3)nc3ccccc3c2=O)cc1`, for which the growth is 105%.

For the molecule `CCCCNC(=O)Oc1ccc2c(=O)c3sc4c(=O)c5ccccc5c(=O)c4c3c(=O)c2c1`, the growth is -48.3% (active).

Regarding `NC(=O)c1cc(Br)cc(Br)c1NS(=O)(=O)c1ccccc1`, the growth was 106%.

On to `CCN(CC)CCCNc1cc(OC)cc2nc3cc(Cl)ccc3nc12`, for which the growth is 11%.

In the case of `CCOc1ccccc1C(=O)/C=C/c1cc2ccccc2[nH]c1=O`, the growth was -20.2% (active).

Turning to `O=C1CC(SC(=S)C2CCCC2=O)C(=O)N1` (centres undefined), the growth was 106%.

On to `CCCCCCCCCN1C(=O)/C(=c2\sc3n(c2=O)C2C(NN=3)N(CC)C(=O)N2CC)c2ccccc21` (centres undefined), for which the growth was 37.9%.

As to `CCOC(=O)c1ccc(NC(=O)c2nc(-c3cc(OC)c(OC)c(OC)c3)n(-c3ccc(Cl)cc3)n2)cc1`, the growth is 107%.

Take `COc1cccc(OC)c1OC(=O)c1ccccc1`: the growth was 105%.

Turning to `C=C(C)[C@@H]1CC[C@]2(C(=O)NCCCCCCN(CCCN)CCCN)CC[C@]3(C)[C@H](CC[C@@H]4[C@@]5(C)CC[C@H](OCCCN)C(C)(C)[C@@H]5CC[C@]43C)[C@@H]12`, the growth is 21.2% [100 µM].

With `O=S(=O)(N=C1C(Cl)=C(Cl)C(=NS(=O)(=O)c2ccccc2)C(Cl)=C1Cl)c1ccccc1`, the growth is 70.3%.

Take `Cc1sc2nc(NCCN)[nH]c(=O)c2c1C`: the growth is 80%.

`O=C1c2cccc3cccc(c23)C(=O)N1Nc1nc(NC2CCCCC2)nc(N2CCOCC2)n1`: the growth was 114%.

For `Cc1nn(-c2ccc(Br)cc2)c2nc3c(nc12)C(=O)C(=O)c1ccccc1-3`, the growth was 95.1%.

In the case of `N/C(=N\c1nc2ccccc2s1)NC(=O)Nc1ccccc1Cl`, the growth is 16.6%.
